HP1b chromo inh: HTS for Inhibitors of HP1-beta Chromodomain Interactions with Methylated Histone Tails. Chromobox protein homolog 1 (Homo sapiens), P83916. AlphaScreen HP1-beta / biotin-H3K9me3 peptide binding. Potency, µM (doses to about 114 µM), usual class: inhibitors. hit rate 0.56% among 390,000; also: nearly all actives have a fitted effect of over 70% in size
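Compound inhibition of the preformed complex between 50 nM HP1-beta and 50 nM biotinylated H3K9me3 peptide was read by AlphaScreen. Buffer was PBS pH 7.4 with 0.01% Tween-20. Incubations ran 30 min at room temperature, with 10 ug/mL donor/acceptor beads.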
PLK1 PBD block: qHTS for Inhibitors of PLK1-PDB (polo-like kinase 1 - polo-box domain): Primary Screen; AID 720504, 2013; Potency, µM, hits mostly inhibitors; Plk1 PBD binding of FITC phosphopeptide, fluorescence polarization; hit rate 2.8% among 360,000; Serine/threonine-protein kinase PLK1 (Homo sapiens), P53350; also: series mostly up to about 57 µM; nearly all actives have a fitted effect of over 65% in size
JMJD2A Tudor inh: qHTS Assay for Inhibitors of JMJD2A-Tudor Domain. Lysine-specific demethylase 4A (Homo sapiens), O75164. Potency, µM (highest dose often 114 µM), actives largely listed as inhibitors. AlphaScreen JMJD2A-Tudor / H3K4me3 peptide binding. hit rate 4.4% among 390,000; also: nearly all actives have a fitted effect of over 50% in size
ALOX12 inh: Primary qHTS assay for inhibitors of human arachidonate 12S-lipoxygenase (ALOX12): Round 2 | Polyunsaturated fatty acid lipoxygenase ALOX12 (Homo sapiens), P18054 | purified 12hLO, xylenol orange hydroperoxide absorbance | Potency, µM (doses to about 108 µM), usual class: inhibitors | hit rate 1.1% among 580,000
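Hydroperoxide product was detected by ferrous iron/xylenol orange as the 573 to 405 nm absorbance ratio. Arachidonic acid at 40 uM (final) was turned over for 30 min at room temperature by 150 nM human 12hLO, pH 7.0 Hepes buffer, after 15 min compound preincubation.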
BAZ2B inh: qHTS Assay for Inhibitors of BAZ2B; Potency, µM (series often up to 114 µM), most hits filed as inhibitors; AlphaScreen BAZ2B-H3K14Ac peptide displacement; Bromodomain adjacent to zinc finger domain protein 2B (Homo sapiens), Q9UIF8; hit rate 4.4% among 360,000; also: nearly all actives have a fitted effect of over 60% in size
Target sequence (Q9UIF8 whole entry, looked up, the tested form may be a part): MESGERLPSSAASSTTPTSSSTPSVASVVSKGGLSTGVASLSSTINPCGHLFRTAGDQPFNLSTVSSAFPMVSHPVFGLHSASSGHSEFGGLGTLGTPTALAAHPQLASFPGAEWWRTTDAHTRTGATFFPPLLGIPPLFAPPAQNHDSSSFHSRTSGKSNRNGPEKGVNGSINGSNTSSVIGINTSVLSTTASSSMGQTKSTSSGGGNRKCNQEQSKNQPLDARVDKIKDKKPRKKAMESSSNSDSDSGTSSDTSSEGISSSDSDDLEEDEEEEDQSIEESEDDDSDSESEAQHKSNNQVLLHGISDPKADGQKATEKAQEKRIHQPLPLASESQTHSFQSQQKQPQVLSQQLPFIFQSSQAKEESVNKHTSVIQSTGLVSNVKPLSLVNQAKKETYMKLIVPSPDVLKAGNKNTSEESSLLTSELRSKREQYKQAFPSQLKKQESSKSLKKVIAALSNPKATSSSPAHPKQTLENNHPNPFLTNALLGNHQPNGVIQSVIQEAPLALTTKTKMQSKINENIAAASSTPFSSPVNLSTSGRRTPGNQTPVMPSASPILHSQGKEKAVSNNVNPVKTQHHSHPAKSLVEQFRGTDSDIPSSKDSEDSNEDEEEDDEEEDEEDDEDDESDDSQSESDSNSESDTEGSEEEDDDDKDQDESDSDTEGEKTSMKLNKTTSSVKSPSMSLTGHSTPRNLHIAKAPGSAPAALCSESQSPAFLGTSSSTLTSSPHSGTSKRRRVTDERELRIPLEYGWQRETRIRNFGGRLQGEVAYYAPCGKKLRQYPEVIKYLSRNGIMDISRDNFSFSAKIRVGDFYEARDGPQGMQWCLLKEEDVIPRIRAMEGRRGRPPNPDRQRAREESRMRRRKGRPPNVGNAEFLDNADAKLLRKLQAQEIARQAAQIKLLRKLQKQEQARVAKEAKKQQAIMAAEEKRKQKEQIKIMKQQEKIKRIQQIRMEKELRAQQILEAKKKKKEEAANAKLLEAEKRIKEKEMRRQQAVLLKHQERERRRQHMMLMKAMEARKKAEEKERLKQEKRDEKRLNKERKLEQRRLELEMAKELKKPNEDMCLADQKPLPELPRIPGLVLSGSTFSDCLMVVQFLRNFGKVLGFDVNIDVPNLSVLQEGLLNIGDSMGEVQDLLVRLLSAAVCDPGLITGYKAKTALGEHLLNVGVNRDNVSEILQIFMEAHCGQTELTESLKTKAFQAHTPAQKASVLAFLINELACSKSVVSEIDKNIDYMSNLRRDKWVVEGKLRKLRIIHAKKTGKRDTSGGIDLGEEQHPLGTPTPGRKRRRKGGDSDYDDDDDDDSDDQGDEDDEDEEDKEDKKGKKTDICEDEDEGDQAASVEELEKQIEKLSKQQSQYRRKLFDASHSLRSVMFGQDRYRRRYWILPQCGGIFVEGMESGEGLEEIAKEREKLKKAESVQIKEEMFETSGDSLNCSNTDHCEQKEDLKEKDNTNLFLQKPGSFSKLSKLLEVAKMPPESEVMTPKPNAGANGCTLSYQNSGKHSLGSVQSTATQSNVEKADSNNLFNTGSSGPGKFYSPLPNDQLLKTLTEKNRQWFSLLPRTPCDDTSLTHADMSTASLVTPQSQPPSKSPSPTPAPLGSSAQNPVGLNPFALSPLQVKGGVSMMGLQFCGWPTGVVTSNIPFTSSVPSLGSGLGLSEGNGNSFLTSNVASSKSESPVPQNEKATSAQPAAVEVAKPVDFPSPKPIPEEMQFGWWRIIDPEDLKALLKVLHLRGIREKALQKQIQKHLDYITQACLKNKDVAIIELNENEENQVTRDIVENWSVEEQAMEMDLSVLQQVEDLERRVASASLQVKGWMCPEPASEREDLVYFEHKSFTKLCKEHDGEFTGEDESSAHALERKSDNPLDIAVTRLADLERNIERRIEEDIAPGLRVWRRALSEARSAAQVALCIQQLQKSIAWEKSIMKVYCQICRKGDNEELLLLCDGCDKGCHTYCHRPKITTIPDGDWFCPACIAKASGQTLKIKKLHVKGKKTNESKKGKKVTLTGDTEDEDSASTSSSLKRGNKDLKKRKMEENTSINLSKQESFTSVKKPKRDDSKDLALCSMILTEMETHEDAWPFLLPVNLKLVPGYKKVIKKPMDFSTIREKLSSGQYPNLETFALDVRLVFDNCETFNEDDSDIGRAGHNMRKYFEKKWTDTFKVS
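AlphaScreen displacement: compounds (up to 110uM) incubated 30 min at room temperature with a preformed 50 nM BAZ2B/50 nM biotinylated H3K14Ac peptide complex in PBS pH 7.4 with Tween-20. Donor and acceptor beads at 10 ug/mL final added, 20 min light-protected before reading.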
G9a block: qHTS Assay for Inhibitors of Histone Lysine Methyltransferase G9a; G9a H3K9 monomethylation, AlphaScreen, 2 h; hit rate 8.8% among 350,000; Potency, µM (top dose mostly 102 µM), most hits filed as inhibitors; Histone-lysine N-methyltransferase EHMT2 (Homo sapiens), Q96KQ7; AID 504332, 2011; also: nearly all actives have a fitted effect of over 75% in size
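Readings reflect AlphaScreen signal from monomethyl-H3K9 antibody detection. HMT at 20 nM; substrate b-H3K9 500 nM; cofactor SAM 20 uM; 2 h RT reaction; compounds tested as titrations in qHTS with 15 min preincubation.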
A number is an active result; - = inactive; ? = inconclusive; . = no result given; [ ] = dose if it differs, or a comment. Compounds with a hit are over-represented: about 9% of the library has one in this group of screens. Calls follow the shape of the dose curve; as a rule, active = well fitted curve in the direction sought with a large enough effect; inconclusive = small, poorly fitted or top-dose-only effect, or another doubt; inactive = no such curve, though single readings can be large; an effect the other way counts as inactive or inconclusive.

SMILES | HP1b chromo inh | PLK1 PBD block | JMJD2A Tudor inh | ALOX12 inh | BAZ2B inh | G9a block
CCC(Sc1nc(-c2ccccc2)[nH]c1S(=O)(=O)c1ccc(C)cc1)C(=O)O (stereo unspecified) | - | . | - | - | - | 13µM
COc1ccc(C(=O)CCN2CCN(c3ccccc3OC)CC2)cc1 | - | - | - | ? | ? | 50.1µM
COC(=O)c1ccccc1NC(=O)COC(=O)CSc1nnc(N)s1 | - | - | - | - | - | 28.2µM
CC(C)OCCCNC(=O)CSc1c2c(nc3ccc(Cl)cc13)CCCC2 | - | . | - | - | . | -
O=C(CSc1nnc(NC(=O)C2CC(=O)N(c3ccc(F)cc3)C2)s1)NCC1CCCO1 (stereo unspecified) | - | - | - | ? | - | 45µM
N#Cc1nc(COc2ccc(Cl)cc2)oc1NCc1ccc2c(c1)OCO2 | ? | - | - | ? | ? | 28µM
Cc1ccc(C(=O)NC(=S)NNC(=O)c2cccc([N+](=O)[O-])c2)cc1 | - | - | - | ? | - | .
CC(O)Cc1nsc(NC(=O)c2cccs2)n1 (stereo unspecified) | - | - | - | - | - | -
Cc1cc(C(=O)NCC(C)C)c2ccccc2n1 | - | - | - | - | - | -
COc1cc2cc(C(c3nnnn3C(C)(C)C)N3CCc4ccccc4C3)c(=O)[nH]c2cc1OC (stereo unspecified) | ? | ? | ? | ? | - | ?
COC(=O)c1cccc(NC(=S)N[C@H]2CO[C@H]3[C@@H]2OC[C@@H]3n2nnnc2-c2ccc3c(c2)OCO3)c1 | . | . | . | - | . | .
CC(CN1CCN(C/C=C/c2ccccc2)CC1)c1ccccc1 (stereo unspecified) | - | - | 13µM | 0.79µM | ? | -[0.501 µM]
Cn1c(=O)[nH]c(=O)c2c1nc(SCCN1CCCCC1)n2Cc1ccccc1 | - | - | - | - | - | -[12.7 µM]
COc1cccc(C(O)c2nc(C(=O)Nc3nc(C)cs3)c(C)o2)c1 (stereo unspecified) | . | . | . | - | . | .
O=[N+]([O-])c1cc([N+](=O)[O-])c2oc(-c3ccccc3)c(Br)c2c1O | ? | 8.4µM | 45µM | . | 35µM | 50µM
N#CC(C#N)=C1SC(=Nc2ccccc2)C(=Nc2ccccc2)N1c1ccccc1 | ? | - | ? | - | . | .
CN(C)c1ccc(C2Nc3cccc4cccc(c34)N2)cc1 | ? | - | ? | - | ? | 40µM
O=C(NCc1n[nH]c(=S)n1-c1ccccc1)c1ccco1 | - | - | 16µM | ? | - | 8.9µM
O=C(O)c1ccc(N=c2oc3cc(O)ccc3cc2C(=O)NCc2ccccc2)cc1 | - | ? | ? | - | ? | ?
CCOC(=O)CSC1=C(C#N)C(c2ccccc2F)C(C(C)=O)=C(C)N1 (stereo unspecified) | - | - | ? | - | - | ?
O=C(Nc1ccc2c(c1)C(=O)N1CCC[C@H]1C(=O)N2)c1cc(-c2ccccn2)n[nH]1 | . | . | . | - | . | .
CCOC(=O)C1=C(N)Oc2c(oc(CO)cc2=O)C1c1ccccc1F (stereo unspecified) | . | . | . | - | . | .
Cc1ccc(N2CCN(CC(O)COc3cccc4ccccc34)CC2)cc1 (stereo unspecified) | ? | - | 45µM | ? | 35µM | 40µM
CCN(Cc1ccccc1)C(=O)C1CCN(CC2CC=CCC2)CC1 (stereo unspecified) | ? | - | 3.2µM | ? | ? | 7.9µM
C=CCOc1cccc(-c2nnc(CCC(=O)NCc3ccc(F)cc3)c(=O)[nH]2)c1 | . | . | . | - | . | .
SMILES | HP1b chromo inh | PLK1 PBD block | JMJD2A Tudor inh | ALOX12 inh | BAZ2B inh | G9a block
COC(=O)Nc1sc2c(c1C(N)=O)CCCCCC2 | - | 13µM | ? | - | - | 3.5µM
CC(NC1CCCC1)C(=O)Nc1ccccc1-c1ccccc1 (stereo unspecified) | ? | - | 2µM | - | 79.4µM | ?
CCCN(CCC)S(=O)(=O)c1ccc(C(=O)OCCN2C(=O)c3cccc4c(N5CCOCC5)ccc(c34)C2=O)cc1 | - | 15µM | - | . | - | -
Cc1ccc(C=NNC(=O)c2cc(-c3cccnc3)nc3ccccc23)o1 | - | - | - | 10µM | . | .
COc1ccc(NCc2n[nH]nc2-c2ccccc2)cc1Cl | - | - | ? | - | 40µM | ?
CCS(=O)(=O)Nc1ccc(Cc2ccncc2)cc1 | - | 30µM | -[11.4 µM] | - | - | -
O=C(OCCOCCO)c1ccccc1Nc1cccc(C(F)(F)F)c1 | . | . | . | . | . | -[5.15 µM]
C[C@@H]1COc2cc(Br)ccc2S(=O)(=O)N1Cc1cn(Cc2ccc(Br)cc2)nn1 | . | . | . | - | . | .
COc1cc(Nc2cc(C)nc3nc(C)nn23)cc(OC)c1OC | - | - | - | - | - | ?
COC(=O)C1=C(C)NC(=O)/C1=C\N(C)C | - | - | - | - | - | 40µM
CN(C)CCCN(C(=O)c1ccc(S(=O)(=O)N2CCc3ccccc3C2)cc1)c1nc2c(F)cc(F)cc2s1 | - | - | ? | . | ? | 35µM
O=[N+]([O-])c1ccc(OCCCCN2CCCCC2)cc1 | - | - | - | - | - | ?
Cc1ccc(Nc2ncnc3sccc23)c(C)c1 | - | - | - | - | - | -
CCSc1nnc(NC(=O)C2Cc3ccccc3CN2C(=O)c2ccco2)s1 (stereo unspecified) | - | ? | 79µM | - | ? | ?
CCOC(=O)c1ccc(NC(=O)c2ccccc2[N+](=O)[O-])cc1 | ? | 30µM | - | - | - | -
CC(=O)N1c2ccc(S(=O)(=O)N3CCC(C(=O)Nc4cccc(C(F)(F)F)c4)CC3)cc2CC1C (stereo unspecified) | - | 27µM | - | - | - | -
Cn1c(CSc2nnc(SCc3ccccc3)s2)nc2ccccc21 | - | - | - | - | - | -[2.33 µM]
COc1ccc(C(=O)Nc2ccccc2C(=O)N2CCOCC2)cc1 | - | - | - | - | - | -
CCOC(=O)N1CCN(c2cc(=O)n(-c3ccc(C)cc3)c(=O)[nH]2)CC1 | - | - | - | - | . | 50.1µM
CCNc1oc(-c2cccc3ccccc23)nc1C#N | - | - | - | - | - | -
COc1cc(CNC(=O)c2cnc3c(-c4cccc(C)c4)c(C)nn3c2C)cc(OC)c1OC | - | . | - | ? | - | -
COc1ccc(CNc2ncnc3c2CN(c2ccc(Cl)cc2)C(=O)N(C)C3)cc1 | . | . | . | - | . | .
CSc1ncccc1C(=O)OCC(=O)c1ccccc1Br | - | - | - | - | - | -
CCC(C)(C)n1nnnc1C(c1cc2cc(C)ccc2[nH]c1=O)N1CCCC1 (stereo unspecified) | - | - | - | - | - | 8.91µM
COc1ccc(Cn2c(-c3ccc(OC)cc3)n[nH]c2=S)cc1 | - | ? | ? | 16µM | - | 2.8µM
COc1ccc(C2C=C(c3ccc(C)cc3)Nc3ncnn32)cc1 (stereo unspecified) | - | - | - | - | ? | ?
